PBM binding z-score data for six sequences are collected here from the supplement of paper PMC6555819.

Holding throughout (test): PBM binding z-score (relative to random genomic background probes); higher = stronger binding; sequences stand for … in GC…GCGATTGACAGCGTAGAATGAAGG
Test [1] has as its system FXR:RXRa (NR concentration 270 nM, RXRa partner concentration 90 nM). Put shortly: (§1)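 Binding buffer was PBS pH 7.4 with 2% milk, 0.02% Triton X-100, 1 mM DTT, 0.2 mg/mL BSA and 0.4 mg/ml salmon testes DNA. In it, ligand-free nuclear receptor dimers were incubated 1 h on custom Agilent 4×180K protein-binding microarrays carrying double-stranded probes. Antibodies against each partner (one per run) detected binding, and z-scores were calculated against random background probes after regression normalization of scanned fluorescence.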

Test [2] has as its system LXRa:RXRa (NR concentration 270 nM, RXRa partner concentration 90 nM). Put shortly:
as §1

Test [3] has as its system LXRa homodimer (NR concentration 270 nM). The method in brief: as §1
The test system of test [4] is LXRb:RXRa (NR concentration 270 nM, RXRa partner concentration 90 nM). The method in brief:
as §1

Test [5] relates to LXRb homodimer (NR concentration 270 nM). Put shortly:
as §1

Test [6] deals with PPARa:RXRa (NR concentration 270 nM, RXRa partner concentration 90 nM). The method in brief: as §1
Test [7] concerns PPARg:RXRa (NR concentration 180 nM, RXRa partner concentration 90 nM). The method in brief:
as §1

Test [8] concerns PPARg:RXRa 270nM:90nM, anti-RXR (NR concentration 270 nM, RXRa partner concentration 90 nM). Put shortly: as §1
Test [9] relates to PPARg:RXRa 30nM:10nM, anti-RXR (NR concentration 30 nM, RXRa partner concentration 10 nM). Put shortly:
as §1

The test system of test [10] is PPARg:RXRa 90nM:30nM, anti-RXR (NR concentration 90 nM, RXRa partner concentration 30 nM). The method in brief: as §1
Test [11] concerns PPARg:RXRa DBDmut IVT, anti-RXR (DBD mutation: RXRa K156A/R161A, NR concentration 270 nM, RXRa partner concentration 90 nM). The method in brief: as §1
In test [12] the test system is PPARg:RXRa IVT, anti-PPARg (NR concentration 270 nM, RXRa partner concentration 90 nM). The method in brief: as §1
The subject of test [13] is PPARg DBDmut:RXRa IVT, anti-PPARg (DBD mutation: PPARg1 K132A/R137A, NR concentration 270 nM, RXRa partner concentration 90 nM). The method in brief:
as §1

The subject of test [14] is PPARg DBDmut IVT, anti-PPARg (DBD mutation: PPARg1 K132A/R137A, NR concentration 270 nM). The method in brief: as §1
Test [15] has as its system PPARg homodimer (NR concentration 180 nM). Put shortly: as §1
The subject of test [16] is PXR:RXRa (NR concentration 270 nM, RXRa partner concentration 90 nM). Put shortly:
as §1

Test [17] concerns PXR homodimer (NR concentration 270 nM). The method in brief: as §1
Test [18] has as its system RARa:RXR (NR concentration 270 nM, RXRa partner concentration 90 nM). The method in brief: as §1
In test [19] the test system is RARa homodimer (NR concentration 270 nM). The method in brief: as §1
Test [20] relates to RARb:RXRa (NR concentration 270 nM, RXRa partner concentration 90 nM). The method in brief: as §1

In the case of CGGAGTAGGTTATGGGGCATTCAGGCAACGGTGA, the PBM binding z-score in test [1] is 0.339; in test [2], 0.3; in test [3], 0.0885; in test [4], 0.718; in test [5] it was -0.187; in test [6], 2.92. The PBM binding z-score in test [7] was 4.95; in [8] it was 5.93; in [9], 5.09; in test [10], 6.03; in test [11], 4.84; in test [12] it was 5.14. Also, the PBM binding z-score in [13] was 0.983; in test [14], -0.0364; in test [15], 1.28; in test [16], 0.209; in test [17] it was 0.125; in test [18] it was 0.151. Besides, the PBM binding z-score stood at 0.386 in [19] and 0.965 in test [20].

Consider ACAGACAGGTGATGGAGGTAACTCAGGCTATCAT, for which the PBM binding z-score in test [1] was -0.104; in [2], -0.199; in test [3], -0.062; in test [4], -0.121; in [5], -0.598; in [6], 0.109. The PBM binding z-score in [7] was 0.789; in test [8] it was -0.241; in [9] it was -0.252; in test [10] it was -0.291; in test [11], 0.108; in [12] it was 0.744. In addition, the PBM binding z-score in test [13] was 0.159; in test [14], -0.142; in [15], -0.281; in [16], -0.304; in test [17], -0.184; in test [18], 0.033. Besides, the PBM binding z-score in test [19] is -0.0178; in [20] it was 0.173.

GCTGCTAGGTCAACTGATGGTAAGCTAAAGCTCG: the PBM binding z-score in [1] is 3.67; in [2], 2.53; in [3] it was -0.233; in test [4], 1.66; in test [5], -0.0534; in test [6] it was 3.56. Also, the PBM binding z-score was found to be 2.6 in test [7]; 2.85 in [8]; 0.773 in test [9]; 2.04 in test [10]; 5.03 in test [11]; 3.79 in test [12]. The PBM binding z-score in test [13] was -0.843; in [14] it was -0.572; in test [15], 1.33; in test [16], 1.29; in test [17] it was -0.824; in test [18], 2.02. For the same sequence, the PBM binding z-score turned out to be 0.282 in [19] and 4.06 in [20].

Turning to TCTTGTAGATCAAAGGTTTAGAAAGCCGAAGCCT, the PBM binding z-score was 0.668 in test [1]; 0.408 in test [2]; -0.116 in [3]; 0.454 in [4]; -0.505 in test [5]; 1.63 in test [6]. The PBM binding z-score in test [7] was 3.22; in test [8], 5.08; in test [9], 4.18; in test [10], 5.48; in test [11], 1.79; in test [12], 1.19. Besides, the PBM binding z-score is 0.53 in [13]; 0.0845 in test [14]; 0.307 in [15]; 0.16 in [16]; -0.198 in test [17]; 0.358 in test [18]. The PBM binding z-score in [19] was -0.0128; in test [20] it was -0.0359.

As to CGTCCAAGGTAAAGGTCAGTGAAAGAGACTCGAA, the PBM binding z-score was 3.41 in test [1]; 3.38 in [2]; 0.618 in [3]; 3.01 in test [4]; -0.119 in test [5]; 4.54 in test [6]. Moreover, the PBM binding z-score in [7] was determined as 5.24; in [8], 6.05; in test [9] it was 3.76; in [10] it was 5.72; in [11] it was 1.42; in test [12] it was 3.27. Besides, the PBM binding z-score is -0.427 in test [13]; -0.748 in [14]; 1.81 in test [15]; 3.05 in [16]; 0.298 in test [17]; 3.83 in [18]. In addition, the PBM binding z-score was 1.38 in [19] and 4.61 in [20].

Regarding TCTTGTAGATCAGCAGGTTAAGAGAGCTGGCCAA, the PBM binding z-score in test [1] was -0.327; in test [2], -0.11; in [3], -0.629; in test [4], 0.359; in test [5] it was -0.638; in test [6] it was 0.689. Moreover, the PBM binding z-score in [7] was -0.415; in test [8] it was 1.35; in test [9], 2.45; in [10] it was 1.77; in [11], 1.29; in test [12], 0.366. Further, the PBM binding z-score in test [13] is -0.495; in test [14] it was -0.454; in [15], -0.22; in test [16], 0.214; in test [17] it was -0.483; in test [18], 0.282. For the same sequence, the values for the PBM binding z-score in test [19] and in test [20] were -0.593 and 0.113, respectively.
